Assay [1] in a line: A CellTox Green Cytotoxicity Assay to monitor cytotoxicity in HEK293 cells - 32 hour (AID 1224881). Note: nearly all actives have a fitted effect of over 40% in size. The method in brief:
(§1)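 Homogeneous no-lysis format: HEK293 cell suspension mixed with CellTox Green reagent, seeded, incubated 5 h at 37 C/5% CO2, then dosed by pintool with compound in DMSO.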

Assay [2] in a line: A CellTox Green Cytotoxicity Assay to monitor cytotoxicity in HepG2 cells - 0 hour (AID 1224882). Note: nearly all actives have a fitted effect of over 35% in size. Note: potency is the fitted concentration of half-maximal effect. In short, it runs like this: (§2)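 Fluorescent DNA-binding dye, 600 HepG2 cells/well, 5 h preincubation then compound in DMSO; same plates read at 0–40 h, 37 C.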
A short description of assay [3]: A CellTox Green Cytotoxicity Assay to monitor cytotoxicity in HepG2 cells - 32 hour (AID 1224883). Note: nearly all actives have a fitted effect of over 50% in size. In short, it runs like this:
as §2

The nature of assay [4]: A CellTox Green Cytotoxicity Assay to monitor cytotoxicity in HEK293 cells - 8 hour (AID 1224884). Note: nearly all actives have a fitted effect of over 35% in size. The method in brief:
as §1

The nature of assay [5]: qHTS RealTime-Glo MT Cell Viability Assay in HepG2 cells - 16 hour (AID 1224885). Note: nearly all actives have a fitted effect of over 50% in size. The method in brief: (§3)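 Compound treatment began 5 h after plating HepG2 cells (600/well) with NanoLuc luciferase and prosubstrate. Plates stayed at 37 C for 40 h; luminescence was captured at six time points, 0 h through 40 h.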
(qHTS replaces the single test concentration by a dilution series.)

Assay [6] is described as follows: qHTS RealTime-Glo MT Cell Viability Assay in HEK293 cells - 24 hour (AID 1224886). Note: top concentration of the series differs between compounds; nearly all actives have a fitted effect of over 50% in size. In short, it runs like this: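 Quantitative high-throughput screen of the Tox21 10K library in HEK293: cells and RealTime-Glo reagents plated together, compound added at 5 h, luminescence monitored through 40 h at 37 C.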
Assay [7] can be described thus: qHTS RealTime-Glo MT Cell Viability Assay in HEK293 cells - 8 hour (AID 1224887). Note: top concentration of the series differs between compounds; nearly all actives have a fitted effect of over 50% in size. The method in brief: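 Measured as luminescence from the same continuously cultured HEK293 wells at successive time points (0, 8, 16, 24, 32, 40 h) after compound addition. Reagent present from seeding; dosing at 5 h; incubation 37 C.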
Assay [8] is described as follows: A CellTox Green Cytotoxicity Assay to monitor cytotoxicity in HEK293 cells - 16 hour (AID 1224888). Note: nearly all actives have a fitted effect of over 35% in size. In short, it runs like this: as §1
A short description of assay [9]: A CellTox Green Cytotoxicity Assay to monitor cytotoxicity in HepG2 cells - 8 hour (AID 1224890). Note: nearly all actives have a fitted effect of over 45% in size. The method in brief:
as §2

The nature of assay [10]: qHTS assay to identify small molecule antagonists of the estrogen receptor alpha (ER-alpha) signaling pathway using the BG1 cell line in the presence of 0.1 nM 17-beta-estradiol - cell viability counter screen (AID 1259241). Note: nearly all actives have a fitted effect of over 40% in size. In short, it runs like this:
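VM7Luc4E2, 4,000 cells/well, phenol red-free medium + 10% charcoal-stripped FBS; 24 hr plating; cpd + 0.1 nM E2 final, 22 hr 37C/5% CO2; CellTiter-Fluor 30 min, fluorescence.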

Assay [11] can be described thus: qHTS assay to identify small molecule antagonists of the androgen receptor (AR) signaling pathway using the MDA cell line in the presence of 0.5 nM R1881 - cell viability counter screen (AID 1259242). Note: nearly all actives have a fitted effect of over 45% in size. The method in brief: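 Human breast carcinoma MDA-kb2 cells, cultured without CO2, receive compounds alongside 0.5 nM (final) R1881 agonist. After 16 hr at 37C, viability is taken as live-cell protease signal.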

A short description of assay [12]: qHTS assay to identify small molecule phospholipidosis (PLD) inducers (AID 1259344; active = well fitted curve in the direction sought with a large enough effect; an effect the other way counts as inactive or inconclusive). In short, it runs like this: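 Accumulated phospholipid, stained red by LipidTOX during 24 h compound treatment of HepG2 cells at 37 C, is quantified from images as pit number and intensity, normalised per cell using Hoechst-stained nuclei.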
Assay [13] is described as follows: qHTS assay to identify small molecule HDAC inhibitors (AID 1259364).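 Note: wild-type HCT-116 cells with endogenous class I/II HDAC activity; top concentration of the series differs between compounds; nearly all actives have a fitted effect of over 45% in size.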 In short, it runs like this:
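After a 2 hr compound incubation (37C, 5% CO2), HCT-116 cells seeded at 1,500/well the day before received HDAC-Glo reagent; signal read as luminescence after 30 min at room temperature.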

The nature of assay [14]: qHTS assay to identify small molecule HDAC inhibitors - cell viability counter screen (AID 1259365). The method in brief:
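Luminescence from CellTiter-Glo, developed 30min at room temperature, reports viability of wild-type HCT-116 cells treated 2hr with compounds at 37 C and 5% CO2 after overnight plating.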

Assay [15] is described as follows: qHTS assay to identify small molecule agonists of the sonic hedgehog signaling (Shh) pathway - cell viability counter screen (AID 1259366). Note: nearly all actives have a fitted effect of over 50% in size. The method in brief:
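Cytotoxicity counter screen run in the same wells as the Shh reporter assay. NIH/3T3 cells carrying a Gli1 response element–driven luciferase were treated with DMSO-dissolved compounds for 24hr, and live-cell protease activity was measured with CellTiter-Fluor.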

Assay [16] is described as follows: qHTS assay to identify small molecule antagonists of the sonic hedgehog signaling (Shh) pathway - cell viability counter screen (AID 1259367). Note: nearly all actives have a fitted effect of over 55% in size. In short, it runs like this: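 CellTiter-Fluor signal in conditioned medium-stimulated 3T3 Gli1-Luc cells, 23 hr compound exposure, 37C.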
A short description of assay [17]: qHTS assay to identify small molecule agonists of the sonic hedgehog signaling (Shh) pathway (AID 1259368; calls by dose curve;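 note: NIH/3T3-derived 3T3Gli1-Luc cells carrying a stable Gli1-driven firefly luciferase reporter; series mostly up to about 92 µM; nearly all actives have a fitted effect of over 15% in size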). In short, it runs like this: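 Stable NIH/3T3 Gli1-Luc reporter clone; 24 hr cpd exposure after a 4 hr settling period; luminescence endpoint.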
Assay [18] addresses Estrogen receptor (Homo sapiens) (UniProt P03372). The assay is described as follows: qHTS assay to identify small molecule antagonists of the estrogen receptor alpha (ER-alpha) signaling pathway using the BG1 cell line in the presence of 0.1 nM 17-beta-estradiol (AID 1259244). Note: nearly all actives have a fitted effect of over 50% in size. In short, it runs like this: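 Seeding of stripped-serum-adapted VM7Luc4E2 cells, 24 h attachment, compound transfer, then 0.1 nM final 17beta-estradiol; after 22 h incubation, ONE-Glo reagent and luminescence reading.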

A short description of assay [19]: qHTS RealTime-Glo MT Cell Viability Assay in HepG2 cells - 0 hour (AID 1224889). Note: nearly all actives have a fitted effect of over 50% in size. In short, it runs like this: as §3

Unmarked numbers belong to inactive results. Records with an inconclusive call do not appear. Activity calls are given as the source filed them. Unless noted, calls come from the whole dose curve; as a rule, active = well fitted curve in the direction sought with a large enough effect in the repeat runs; inconclusive = weak or mixed curves; inactive = no such curve, though single readings can be large; an effect the other way counts as inactive or inconclusive.
% is set by controls: 0 for no effect and ±100 for the full control effect.

Estrogen receptor (Homo sapiens), sequence (P03372 whole entry, looked up): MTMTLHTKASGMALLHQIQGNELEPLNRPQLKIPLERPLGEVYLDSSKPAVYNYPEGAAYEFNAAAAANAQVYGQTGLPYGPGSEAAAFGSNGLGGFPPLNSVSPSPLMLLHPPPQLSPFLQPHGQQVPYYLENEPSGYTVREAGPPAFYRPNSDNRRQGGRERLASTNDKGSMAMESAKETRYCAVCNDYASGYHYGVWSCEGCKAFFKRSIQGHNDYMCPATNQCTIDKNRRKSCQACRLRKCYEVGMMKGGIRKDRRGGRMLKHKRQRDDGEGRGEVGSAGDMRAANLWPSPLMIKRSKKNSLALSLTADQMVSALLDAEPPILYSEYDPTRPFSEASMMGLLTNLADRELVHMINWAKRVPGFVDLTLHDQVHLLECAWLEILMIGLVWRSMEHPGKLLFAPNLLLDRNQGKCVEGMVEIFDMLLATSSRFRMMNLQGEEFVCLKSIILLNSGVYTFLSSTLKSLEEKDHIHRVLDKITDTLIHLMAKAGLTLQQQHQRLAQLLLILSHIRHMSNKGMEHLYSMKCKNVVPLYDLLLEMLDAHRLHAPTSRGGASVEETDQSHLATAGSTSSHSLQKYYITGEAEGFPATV

As for `COc1cc(C)nc(-n2nc(C)cc2OC)n1`, the result in [1], in assay [4], in [5], in assay [8], in [9] and in assay [10] was inactive. The outcome in assay [11], in assay [12], in assay [14] and in [17] was inactive. In addition, the Potency entry in [2], in assay [3], in assay [6], in assay [7], in assay [13] and in [15] was “inactive” each time. For the same compound, the Potency entry in [16] was “inactive”.
Consider `CCOC(=O)OC(C)OC1=C(C(=O)Nc2ccccn2)N(C)S(=O)(=O)c2ccccc21` (stereo not drawn), for which the outcome in assay [1], in assay [4], in [5], in [8], in assay [9] and in assay [10] was inactive. In addition, the result in assay [11], in assay [18], in assay [14] and in assay [17] was inactive. In addition, the Potency entry in assay [2], in assay [3], in assay [6], in assay [7], in assay [13] and in assay [15] was “inactive” in each case. Besides, the Potency entry in assay [16] is “inactive”.
In the case of `O=C(O)CNC(=O)c1ccc(CO)o1`, the call in [1], in [4], in [5], in [8], in [9] and in assay [11] was inactive. Also, the outcome in [14] and in assay [17] was inactive. Also, the Potency entry in assay [2], in assay [3], in assay [6], in assay [7], in assay [19] and in [13] was “inactive” each time. In addition, the Potency entry in assay [15] and in [16] was “inactive” in each case.
In the case of `CCN1C=CN(C)C1C` (stereo not drawn), the call in [1], in assay [4], in [5], in [8], in [9] and in assay [10] was inactive. Also, the outcome in assay [11], in assay [18], in assay [14] and in assay [17] was inactive. The Potency result in assay [2], in assay [3], in assay [6], in [7], in assay [13] and in assay [15] was “inactive” throughout. In addition, in [16], the Potency result is “inactive”.
As to `CCCCN1C=CN(C)C1`, the cytotoxicity increase in assay [1] was -9.11% [at 15.8 µM]; in assay [3], -19.6% [at 15.8 µM]; in assay [4] it was -6.47% [at 15.8 µM]; in [9] it was -8.5% [at 15.8 µM]. Also, the cytotoxicity in [2] is -12.1% [at 15.8 µM]. In addition, in assay [5], the activity change, negative = cytotoxic is 3.26% [at 15.8 µM]. Besides, the activity change, negative = cytotoxicity in assay [6] is 9.28% [at 15.8 µM]; in [7], 5.36% [at 15.8 µM]; in assay [19], 0.175% [at 15.8 µM]; in [14], 5.24% [at 19 µM]. For the same compound, the activity change is -9.59% [at 15.8 µM] in assay [8] and 1.75% [at 18.9 µM] in assay [17]. For the same compound, the figures for the viability change, negative = cytotoxic in [11], in [15] and in assay [16] were 0.923% [at 19 µM], 3.43% [at 19 µM] and 0.731% [at 19 µM], respectively. The activity change, negative = inhibition in assay [18] was 8.85% [at 19 µM]; in assay [13], -8.42% [at 19 µM].
On to `CCCCN(CCC(=O)OCC)C(C)=O`, for which the result in assay [1], in [4], in assay [5], in assay [8], in assay [9] and in assay [11] was inactive. The outcome in assay [18] and in assay [17] was inactive. Besides, the Potency result in [2], in assay [3], in [6], in assay [7], in [19] and in assay [13] was “inactive” throughout. Moreover, the Potency result in [15] was “inactive”.
`NC(N)=NCCN1CCCCCCC1`: the cytotoxicity increase in assay [1] was 2.16% [at 0.29 µM]; in assay [3], -12.8% [at 0.29 µM]; in [4], 0.959% [at 0.29 µM]; in assay [9], -11.3% [at 0.29 µM]. The cytotoxicity in assay [2] is -10% [at 0.29 µM]. The activity change, negative = cytotoxic in assay [5] is 1.58% [at 0.29 µM]. Further, the activity change, negative = cytotoxicity in assay [6] was -3.39% [at 0.29 µM]; in assay [7], -0.479% [at 0.29 µM]; in [10] it was -0.721% [at 0.349 µM]; in assay [14], -1.69% [at 0.349 µM]. In addition, the activity change is 1.24% [at 0.29 µM] in assay [8] and -0.0353% [at 0.349 µM] in assay [17]. In addition, the viability change, negative = cytotoxic in [11] is 1.84% [at 0.349 µM]; in [15], -1.53% [at 0.349 µM]; in assay [16], 3.04% [at 0.349 µM]. Further, the outcome in assay [12] was inactive. Moreover, the activity change, negative = inhibition in [13] was -1.37% [at 0.349 µM].
Turning to `Cc1ccc(C(=O)Nc2ccc(S(=O)(=O)O)c3cc(S(=O)(=O)O)cc(S(=O)(=O)O)c23)cc1NC(=O)c1cccc(NC(=O)Nc2cccc(C(=O)Nc3cc(C(=O)Nc4ccc(S(=O)(=O)O)c5cc(S(=O)(=O)O)cc(S(=O)(=O)O)c45)ccc3C)c2)c1`, the call in [1], in assay [4], in assay [5], in assay [8], in assay [9] and in [10] was inactive. The result in assay [11], in assay [18], in [12], in assay [14] and in [17] was inactive. Besides, the Potency in assay [2] is 23.9 µM (active). The Potency result in assay [3], in [6], in assay [7], in assay [13] and in assay [15] was “inactive” each time.

The values are drawn from PubChem BioAssay (Tox21).
